Values joined by “and” are separate entries in the source; they are usually repeats but may differ in a detail not shown here. Equal entries are not always repeated. Out of some 5,500 compounds screened, about 2,000 (36%) were called active. About 18% were inconclusive and are not listed. Rule as the data show it: active = normalized growth mostly below about 0.91 (no sharp cut-off); inconclusive = no clear call, values can overlap the other calls; inactive = mostly above about 0.92. The list shows a part of the results.
Assay: chemical genetic growth profiling, strain panel (AID 1159580);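 also: tested at 20 µM; growth read once vehicle control cultures reached saturation at 30 °C; 1 = growth at the plate median or of vehicle wells; lower values mean less growth of the strain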
Conditions: S. cerevisiae deletion strains, growth OD

Measured: normalized growth

NC1(C(=O)O)CC1
inactive: locus YAL013W, strain DEP1, active compounds read low 1 | locus YAL021C, strain ccr4, active compounds read low 1.04 | locus YAL026C, strain drs2, active compounds read low 1.04 | locus YAL030W, strain snc1, active compounds read low 1.02 | locus YAL040C, strain CLN3, active compounds read low 0.98 | locus YBL061C, strain skt5, active compounds read low 1.04 | locus YBR009C, strain hhf1, active compounds read low 1.02 | locus YBR021W, strain FUR4, active compounds read low 1.01 | locus YBR023C, strain chs3, active compounds read low 1.03 | locus YBR171W, strain sec66, active compounds read low 1.04 | locus YBR229C, strain ROT2, active compounds read low 1.01 | locus YBR231C, strain swc5, active compounds read low 1.02 | locus YBR279W, strain paf1, active compounds read low 1.02 | locus YCL011C, strain gbp2, active compounds read low 1.02 | locus YCL016C, strain dcc1, active compounds read low 1.04 | locus YCL029C, strain bik1, active compounds read low 1.02 | locus YCL061C, strain MRC1, active compounds read low 1.02 | locus YCL069W, strain vba3, active compounds read low 1.02 | locus YCR088W, strain abp1, active compounds read low 1.02 | locus YDL005C, strain med2, active compounds read low 1.03 | locus YDL035C, strain GPR1, active compounds read low 1.03 | locus YDL040C, strain nat1, active compounds read low 1.02 | locus YDL074C, strain BRE1, active compounds read low 1.01 | locus YDL101C, strain DUN1, active compounds read low 1.01 | locus YDL134C, strain PPH21, active compounds read low 1.01 | locus YDL185W, strain tfp1, active compounds read low 1.03 | locus YDL192W, strain arf1, active compounds read low 1.02 | locus YDR001C, strain nth1, active compounds read low 1.02 | locus YDR069C, strain doa4, active compounds read low 1.04 | locus YDR101C, strain arx1, active compounds read low 1 | locus YDR137W, strain rgp1, active compounds read low 1.06 | locus YDR150W, strain NUM1, active compounds read low 1.01 | locus YDR159W, strain sac3, active compounds read low 1.02 | locus YDR162C, strain NBP2, active compounds read low 1.03 | locus YDR195W, strain ref2 1.02 | locus YDR297W, strain sur2, active compounds read low 1.03 | locus YDR318W, strain mcm21, active compounds read low 1.03 | locus YDR334W, strain swr1, active compounds read low 1.03 | locus YDR335W, strain msn5, active compounds read low 1.04 | locus YDR363W, strain ESC2, active compounds read low 0.986 | locus YDR388W, active compounds read low 1.01 | locus YDR392W, strain spt3, active compounds read low 1.05 | locus YDR502C, strain sam2, active compounds read low 1.02 | locus YEL003W, strain gim4, active compounds read low 1.02 | locus YEL037C, strain rad23, active compounds read low 1.02 | locus YEL061C, strain CIN8 (second series), active compounds read low 1.03 | locus YEL061C, strain CIN8, active compounds read low 1 | locus YER002W, strain NOP16, active compounds read low 0.981 | locus YER015W, strain faa2, active compounds read low 1.03 | locus YER016W, strain bim1, active compounds read low 1.04 | locus YER110C, active compounds read low 1.03 | locus YER111C, strain swi4, active compounds read low 1.01 | locus YER155C, strain BEM2 (second series), active compounds read low 1.02 | locus YER155C, strain BEM2, active compounds read low 0.998 | locus YER167W, strain BCK2, active compounds read low 1.05 | locus YFR010W, strain ubp6, active compounds read low 1.01 | locus YGL078C, strain dbp3, active compounds read low 1.02 | locus YGL086W, strain mad1, active compounds read low 1.03 | locus YGL167C, strain pmr1, active compounds read low 1.04 | locus YGL173C, strain kem1, active compounds read low 1.03 | locus YGL227W, strain vid30, active compounds read low 1.02 | locus YGL240W, strain doc1, active compounds read low 1.01 | locus YGL248W, strain PDE1, active compounds read low 1.01 | locus YGL253W, strain hxk2, active compounds read low 1.04 | locus YGR078C, strain PAC10, active compounds read low 1.02 and 0.978 | locus YGR135W, strain pre9, active compounds read low 1.03 | locus YGR229C, strain SMI1, active compounds read low 1.01 | locus YGR252W, strain gcn5, active compounds read low 1.04 | locus YHR013C, strain ard1, active compounds read low 1.06 | locus YHR027C, strain rpn1, active compounds read low 1.04 | locus YHR030C, strain SLT2, active compounds read low 1 and 1.03 | locus YHR079C, strain IRE1 (second series), active compounds read low 1.01 | locus YHR079C, strain IRE1, active compounds read low 1.03 | locus YHR094C, strain hxt1, active compounds read low 1.01 | locus YHR129C, strain ARP1, active compounds read low 1 | locus YHR142W, strain chs7, active compounds read low 1.05 | locus YHR200W, strain rpn10, active compounds read low 1.03 | locus YIL066C, strain RNR3, active compounds read low 1.02 | locus YIL073C, strain SPO22, active compounds read low 1.11 | locus YIL125W, strain kgd1, active compounds read low 1 | locus YIR030C, strain dcg1, active compounds read low 1.01 | locus YJL092W, strain hpr5, active compounds read low 1.02 | locus YJL095W, strain BCK1 (second series), active compounds read low 1.02 | locus YJL095W, strain BCK1, active compounds read low 1.02 and 1.04 | locus YJL115W, strain asf1, active compounds read low 1.03 | locus YJL129C, strain trk1, active compounds read low 1.05 | locus YJL134W, strain LCB3, active compounds read low 1 | locus YJL154C, strain vps35, active compounds read low 1.01 | locus YJL164C, strain tpk1, active compounds read low 1.02 | locus YJL166W, strain qcr8, active compounds read low 1.01 | locus YJL168C, strain set2, active compounds read low 1.02 | locus YJL187C, strain SWE1 (second series), active compounds read low 1.01 | locus YJL187C, strain SWE1, active compounds read low 1.01 | locus YJR043C, strain POL32, active compounds read low 1.01 | locus YJR066W, strain TOR1, active compounds read low 0.98

Reference: PubChem BioAssay AID1159580 (chemical genetic matrix, 2015)
